The results in this text go back to paper PMC7826789 (International Journal of Molecular Sciences, 2021).

This assay relates to STK17A.
As for `C[C@@H]1CCNC(=O)c2cc3ccc(C(=O)Nc4nc5ccccc5n4CCCN(C)C)cc3n21` [BI00645435], the Kinases covered result was “STK17A”.
Regarding `CNc1nc(-c2ccc3c(N)n[nH]c3c2)cc(N2C[C@@H](C(=O)Nc3ccccc3)CC[C@H]2C)n1` [GSK2298859], the Kinases covered entry was “STK17A”.
As to `CC(C)c1cc(-c2ccc3c(N)n[nH]c3c2)nc(N)n1` [GSK2250882], the Kinases covered result is “STK17A”.
For `C[C@H]1CC[C@@H](C(=O)Nc2ccccc2)CN1c1cc(-c2ccc3c(N)n[nH]c3c2)nc(N)n1` [GSK2283293] the value was “STK17A”.
